Results filed as inconclusive are left out. Calls of active or inactive are those of the source. The calls were made as follows: active = hit-call score of the fitted dose curve at least 0.9, where 1 is the maximum; inconclusive = response in the unintended direction; inactive = score below 0.9.

rat GHB Receptor Antagonism, Tspan17 (gene 306771), sequence (Q4V8E0 whole entry, looked up): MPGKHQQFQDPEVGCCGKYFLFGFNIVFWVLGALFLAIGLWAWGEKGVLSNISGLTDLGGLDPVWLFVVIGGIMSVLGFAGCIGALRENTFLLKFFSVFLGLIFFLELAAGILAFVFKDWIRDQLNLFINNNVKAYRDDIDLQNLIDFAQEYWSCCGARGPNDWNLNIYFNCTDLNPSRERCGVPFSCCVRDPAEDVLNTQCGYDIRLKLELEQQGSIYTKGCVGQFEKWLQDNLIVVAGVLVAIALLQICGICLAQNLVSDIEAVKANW

The target of this test is rat GHB Receptor Antagonism, Tspan17 (gene 306771) (UniProt Q4V8E0). Kind of test: ERF_FR_GPCR_rGHB: Eurofins (ERF) G Protein-Coupled Receptor (GPCR) Radioligand Binding LeadHunter Assay for rat GHB Receptor Antagonism. The method, then:
ERF_FR_GPCR_rGHB is a biochemical, single-readout assay that uses extracted gene-proteins in a cell-free assay. Measurements were taken 2 hour after chemical dosing in a 96-well plate. See GHB Rat Binding (Antagonist Radioligand) Assay, Cerep.ERF_FR_GPCR_rGHB is an assay component calculated from the ERF_FR_GPCR_rGHB assay. It is designed to measure radioligand binding using a type of binding reporter as detected by scintillation counting with radiometry technology.Data from the assay component ERF_FR_GPCR_rGHB was analyzed at the assay endpoint, ERF_FR_GPCR_rGHB, in the positive analysis fitting direction relative to DMSO as the negative control and baseline of activity. Using a type of binding reporter, loss-of-signal activity can be used to understand changes in binding as they relate to gene TSPAN17. To generalize the intended target to other relatable targets, this assay endpoint is annotated to the gpcr intended target family, where the subfamily is ghb .
Brain cortex of Wistar derived rats weighing 175 +/- 25 g are used to prepare GHB receptors in potassium buffer pH 6.0. A 1 mg aliquot is incubated with 20 nM [3H] NCS382 for 120 minutes at 4 C. Non-specific binding is estimated in the presence of 1 mM NCS382. Membranes are filtered and washed, the filters are then counted to determine [3H] NCS382 specifically bound. […]
With `COc1cc(/C=C/C(=O)CC(=O)/C=C/c2ccc(O)c(OC)c2)ccc1O`, the AC50 was 1590 nM (active). Consider `O=C(/C=C/c1ccc(O)cc1)CC(=O)/C=C/c1ccc(O)cc1`, for which the AC50 is 1670 nM (active).

What is called AC50 is the midpoint of the concentration-response curve, whichever way the signal moves.

Source of the values: PubChem BioAssay AID2284187 (EPA ToxCast).
